D1 antagonist = antagonists of human D1 dopamine receptor. P21728. HEK293 TREx D1 cells, calcium flux, dopamine EC80; hits give low values. activity change, negative = inhibition, % at 10 µM. 360,000 compounds, 3.2% hits. AID 504652; in the data active = activity change below about -30%
Target sequence (P21728 whole entry, looked up): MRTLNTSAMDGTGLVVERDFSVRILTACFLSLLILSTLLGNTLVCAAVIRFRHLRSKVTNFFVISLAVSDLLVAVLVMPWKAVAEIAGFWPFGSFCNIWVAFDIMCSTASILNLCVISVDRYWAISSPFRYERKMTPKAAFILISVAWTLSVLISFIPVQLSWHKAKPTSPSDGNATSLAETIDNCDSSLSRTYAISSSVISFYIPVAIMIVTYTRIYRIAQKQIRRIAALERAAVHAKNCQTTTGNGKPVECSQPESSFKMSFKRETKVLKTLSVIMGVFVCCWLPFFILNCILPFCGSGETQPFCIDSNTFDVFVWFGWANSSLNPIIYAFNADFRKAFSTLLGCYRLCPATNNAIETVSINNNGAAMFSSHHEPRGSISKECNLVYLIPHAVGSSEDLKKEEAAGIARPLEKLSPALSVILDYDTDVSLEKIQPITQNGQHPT
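Antagonism measured as reduced calcium response to an EC80 dopamine addition following 180 s compound pre-read; cells were inducible HEK293 Trex D1 plated overnight at 30 C, read kinetically at 1 cycle/sec.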
D1 ag = human D1 receptor agonism; activation, % at 2 µM; P21728; HEK293 T-REx D1 cells, calcium flux, agonist mode; 360,000 compounds, 1% hits
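Agonism was scored from calcium flux recorded over 180 s (1 read/s) after pintool compound addition, following a 10-cycle baseline. Cells were inducible force-coupled HEK293 TREx D1, plated overnight at 30 C and loaded with no-wash calcium dye.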
D1 PAM = human D1 dopamine receptor positive modulation | potentiation, % at 10 µM | AID 504651 | HEK293 TREx D1 cells, calcium flux, dopamine EC20 potentiation | 360,000 compounds, 0.036% hits; in the data active = potentiation above about 30%
TRHR agonist = agonists of human TRH receptor. AID 493084. activation, % at 2 µM. P34981. 360,000 compounds, 0.18% hits. TRHR cells, calcium flux fluo-8, FDSS agonist mode
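TRHR-expressing cells, plated overnight in medium with 10% serum, were loaded with fluo-8 calcium dye at room temperature. After a 10 s baseline, library compound was pin-added and calcium release was recorded kinetically (ex 480/em 530) as agonist response.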
TRHR PAM = allosteric enhancers of human TRH receptor; P34981; TRHR cells, fluo-8 calcium fluorescence, EC20 TRH enhancement; 360,000 compounds, 0.66% hits; enhancement, % at 2 µM; AID 493056; in the data active = enhancement above about 30%
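TRHR-expressing cells loaded with fluo-8 calcium dye were read kinetically (ex 480/em 530) during compound addition, then stimulated with an EC20 of TRH (10 nM final). Enhancement of the Gq-mediated intracellular calcium response was scored.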
A number is an active result; n = inactive; x = no result given. A selection: hits, their analogues and other compounds. The true share with any hit is near 4.7%. Rule as the data show it, unless noted: active = activation above about 30%; inactive = the rest.

SMILES	D1 antagonist	D1 ag	D1 PAM	TRHR agonist	TRHR PAM
CNC(=S)Nc1ccc(Cc2ccncc2)cc1	n	n	n	n	n
O=C(Nc1ccc(F)cc1F)c1ccc(CN2CC(=O)N3CCCCC3C2=O)cc1 (stereo unspecified)	n	n	n	n	n
CC1CCN(S(=O)(=O)c2ccc3c(c2)N(CC(=O)NC(C)C)C(=O)CO3)CC1	n	n	n	n	n
Cc1ccc(NC(=O)CNCC2CCCCC2)cc1S(=O)(=O)N(C)C	n	n	n	n	n
COC(=O)c1cn(NC(=O)/C=C/c2ccc(OC)c(OC)c2)c(=O)c2ccccc12	-73.8	n	n	n	n
COc1ccc(OC(C)C(=O)NCc2nc(-c3ccc(Cl)cc3)no2)cc1 (stereo unspecified)	n	n	n	n	n
O=C(CSc1nc(-c2ccccc2)[nH]c1-c1ccccc1)Nc1ccc2c(c1)OCO2	-30.2	n	n	n	n
COc1ccc(C)cc1NC(=O)CSc1nnc(-c2ccco2)n1N	n	n	n	n	n
COc1ccc(CCNC(=O)C2CCN(S(=O)(=O)c3ccc(C)cc3)CC2)cc1	-35	n	n	n	n
Cc1nc2c(-c3ccccc3)c(C)nn2c(C)c1CCC(=O)N1CCN(c2ccccc2)CC1	n	n	n	n	n
Fc1ccc(-n2ncc3c(SCc4cccnc4)ncnc32)cc1	n	n	n	n	n
O=C1NC(=S)S/C1=C\c1ccc2ccccc2c1	-31	n	n	n	n
O=C1CN(C(=O)c2ccc(S(=O)(=O)N3CCCC3)cc2)C(c2ccccc2)c2cc(Br)ccc2N1 (stereo unspecified)	n	n	n	n	n
O=C(COC(=O)/C=C/c1ccc2ccccc2n1)NNC(=O)c1ccc([N+](=O)[O-])cc1	n	n	n	n	n
Cc1ccc2[nH]c3c(=O)n(CCC4=CCCCC4)cnc3c2c1	n	n	n	n	n
CC(C)(C)c1cc(CCC(=O)NNC(=S)NC(=O)c2ccccc2)cc(C(C)(C)C)c1O	-66	133	n	n	n
Cc1cccc(NC(=O)Cn2c(O)c(N=NC(=O)c3ccccc3O)c3ccccc32)c1	n	n	n	n	n
CCc1ccc(Nc2cc(C(=O)NCCCN3CCOCC3)c3ccccc3n2)cc1	n	51	n	n	n
Nc1[nH]nc2c1NN(c1ccc(Cl)cc1Cl)N2	-38	n	n	n	n
COc1cc(OC)c2c(-c3ccccc3)cc(=O)oc2c1C(CC(=O)N1CCCC1)c1ccc2c(c1)OCO2 (stereo unspecified)	-35.8	n	n	n	n
Cc1ccc(CNC(=O)c2cc3c(=O)n(C)c4ccccc4c3n2C)o1	-44.6	n	x	n	n
Cc1ccc(C)c(NC(=O)CCCN2C(=O)C(c3ccccc3)Oc3cccnc32)c1 (stereo unspecified)	n	n	n	n	53.0
O=C(Nc1ccc(SC(F)F)cc1)c1ccc(F)cc1	-37	n	n	n	n
COc1ccc(C(=O)NC(C)CCc2ccccc2)c(O)c1 (stereo unspecified)	-48	n	n	n	n
C=CCN1C=C/C(=C\C=C(C#N)C#N)c2ccccc21	n	n	n	n	n
SMILES	D1 antagonist	D1 ag	D1 PAM	TRHR agonist	TRHR PAM
CCCCc1ccc(C(=O)Nc2ccc3nc(N4CCN(CC)CC4)cc(C)c3c2)cc1	-59	n	n	n	n
Cc1cc(Cl)cc(Cl)c1OCCOCCN(C)C	n	n	n	n	n
O=C(Nc1csc([N+](=O)[O-])c1)Nc1ccccc1Cl	-31.3	n	n	n	n
Cc1cc(C(=O)COC(=O)c2ccc(O)cc2)c(C)n1-c1ccccc1F	-30.0	n	n	n	n
Cc1c(Cl)cccc1NC(=O)Cc1ccc([N+](=O)[O-])cc1	n	n	n	n	n
COc1ccc(NC(=O)CC(=O)Nc2ccc(OC)cc2OC)c(OC)c1	-89	n	n	n	n
COc1ccccc1-c1ccc(/C=C2\C=CC(=O)O2)o1	n	292	n	73	n
CCOc1ccc(OCC(=O)Nc2nnc3n2CCS3)cc1	n	n	n	n	n
CCc1ccc(CN(Cc2ccco2)C(=O)c2cc(-c3ccc(Cl)cc3)on2)cc1	n	n	n	n	n
CCOC(=O)c1ccc2c(c1)sc1nc(-c3ccc(OCC)cc3)cn12	n	n	n	n	n
